The values below come from publication PMC7862700, “An all-to-all approach to the identification of sequence-specific readers for epigenetic DNA modifications on cytosine”.

Common to all, as to assay: DAPPL (digital affinity profiling via proximity ligation, sequencing); 10 mM Tris-HCl pH 7.5, 50 mM NaCl, 1 mM DTT, 4% glycerol, room temperature, 30 min; GST-TFs on glutathione beads, 16-mer random dsDNA library, 0.1% formaldehyde crosslink after washing; high values mean tight binding
Holding throughout (settings): protein: recombinant; tags: N-terminal GST; dsDNA, one strand shown

One assay addresses T1, ELK1 (Homo sapiens, UniProt P19419 1-428).
T1 sequence: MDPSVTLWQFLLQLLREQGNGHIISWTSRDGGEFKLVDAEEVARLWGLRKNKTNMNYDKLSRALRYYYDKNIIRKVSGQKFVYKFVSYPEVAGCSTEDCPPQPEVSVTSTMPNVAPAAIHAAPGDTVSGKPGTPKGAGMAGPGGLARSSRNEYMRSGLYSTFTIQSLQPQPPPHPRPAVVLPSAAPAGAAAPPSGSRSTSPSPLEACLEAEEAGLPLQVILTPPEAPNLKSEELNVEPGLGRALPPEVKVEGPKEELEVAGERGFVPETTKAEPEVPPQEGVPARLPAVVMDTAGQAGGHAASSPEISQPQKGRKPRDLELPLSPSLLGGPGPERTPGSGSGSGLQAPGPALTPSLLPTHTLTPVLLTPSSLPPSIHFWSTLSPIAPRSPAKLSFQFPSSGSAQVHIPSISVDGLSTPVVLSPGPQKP
In short, it runs like this: (§1)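 Sequencing on an Illumina NextSeq500 followed washing, crosslinking with 0.1% formaldehyde, proximity ligation (BsaI/T4 ligase, 1 h, 37 °C) and PCR amplification of pools that had been incubated for 30 min at room temperature with 200 nmole of a random double-stranded 16-mer DNA library in Tris/NaCl/DTT/glycerol buffer. Each pool held DNA-barcoded human transcription factors, expressed in yeast as GST fusions and captured on glutathione beads, plus a tag-only sample. Binding signal is a hexamer's read frequency for a factor divided by its frequency in the tag-only sample.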

The next assay has as its target T2, GABPA (Homo sapiens, UniProt Q06546 1-454).
T2 sequence: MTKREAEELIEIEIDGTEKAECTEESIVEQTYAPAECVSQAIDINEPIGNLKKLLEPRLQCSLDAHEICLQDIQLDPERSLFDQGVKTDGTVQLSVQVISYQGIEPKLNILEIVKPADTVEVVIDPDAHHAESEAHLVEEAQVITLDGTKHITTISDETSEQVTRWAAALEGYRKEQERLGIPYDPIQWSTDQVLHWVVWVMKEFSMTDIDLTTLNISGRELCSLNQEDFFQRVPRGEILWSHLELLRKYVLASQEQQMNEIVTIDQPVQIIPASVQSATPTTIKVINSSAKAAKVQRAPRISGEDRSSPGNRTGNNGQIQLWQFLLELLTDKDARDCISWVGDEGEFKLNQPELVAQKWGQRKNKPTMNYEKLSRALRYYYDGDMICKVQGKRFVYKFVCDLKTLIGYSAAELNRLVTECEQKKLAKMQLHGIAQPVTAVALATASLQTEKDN
In short, it runs like this:
as §1

Another assay concerns the target T3, ERG (Homo sapiens, UniProt P11308 1-479).
T3 sequence: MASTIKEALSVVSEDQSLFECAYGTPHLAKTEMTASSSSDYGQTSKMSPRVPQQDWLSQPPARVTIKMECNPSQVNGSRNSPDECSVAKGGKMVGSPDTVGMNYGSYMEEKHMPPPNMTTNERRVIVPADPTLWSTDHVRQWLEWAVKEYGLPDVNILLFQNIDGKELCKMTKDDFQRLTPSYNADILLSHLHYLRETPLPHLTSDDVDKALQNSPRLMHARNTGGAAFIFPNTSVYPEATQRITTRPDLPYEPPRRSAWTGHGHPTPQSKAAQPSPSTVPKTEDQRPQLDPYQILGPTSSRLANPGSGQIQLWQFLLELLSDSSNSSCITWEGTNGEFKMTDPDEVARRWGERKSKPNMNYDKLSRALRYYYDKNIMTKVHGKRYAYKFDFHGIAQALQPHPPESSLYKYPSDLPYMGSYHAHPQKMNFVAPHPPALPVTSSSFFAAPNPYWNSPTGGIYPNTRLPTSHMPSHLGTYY
In short, it runs like this:
as §1

The target in the next assay is ELF1 (Homo sapiens, UniProt P32519 1-619). In a few lines: as §1
Chain of ELF1 (P32519 whole entry): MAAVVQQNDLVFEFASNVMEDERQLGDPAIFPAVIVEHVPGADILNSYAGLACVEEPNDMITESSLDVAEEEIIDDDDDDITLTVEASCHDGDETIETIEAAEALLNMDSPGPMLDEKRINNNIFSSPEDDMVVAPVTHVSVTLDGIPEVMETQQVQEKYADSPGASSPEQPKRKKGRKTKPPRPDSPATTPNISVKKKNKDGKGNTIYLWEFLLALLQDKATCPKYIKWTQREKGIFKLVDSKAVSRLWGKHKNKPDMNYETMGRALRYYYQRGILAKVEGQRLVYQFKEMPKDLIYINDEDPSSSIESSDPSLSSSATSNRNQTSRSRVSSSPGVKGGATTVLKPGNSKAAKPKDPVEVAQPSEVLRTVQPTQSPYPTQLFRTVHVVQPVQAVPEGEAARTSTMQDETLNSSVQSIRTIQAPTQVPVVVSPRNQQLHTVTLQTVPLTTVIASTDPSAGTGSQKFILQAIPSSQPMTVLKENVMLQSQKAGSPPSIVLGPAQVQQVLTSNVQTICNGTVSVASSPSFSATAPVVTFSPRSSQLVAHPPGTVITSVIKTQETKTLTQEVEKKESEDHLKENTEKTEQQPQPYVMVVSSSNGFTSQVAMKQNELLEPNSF
For the next assay, the target named is T4, EHF (Homo sapiens, UniProt Q9NZC4 1-300).
T4 sequence: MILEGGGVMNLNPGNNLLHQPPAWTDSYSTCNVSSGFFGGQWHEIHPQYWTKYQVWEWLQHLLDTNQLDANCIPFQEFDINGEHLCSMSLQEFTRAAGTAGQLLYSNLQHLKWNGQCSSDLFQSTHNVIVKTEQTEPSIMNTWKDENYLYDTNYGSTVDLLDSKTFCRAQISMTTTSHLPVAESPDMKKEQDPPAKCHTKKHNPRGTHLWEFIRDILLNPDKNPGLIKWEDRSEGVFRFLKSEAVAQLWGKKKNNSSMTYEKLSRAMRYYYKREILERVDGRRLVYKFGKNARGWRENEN
In short, it runs like this:
as §1

The target of another assay is SPIB (Homo sapiens, UniProt Q01892 1-262). In short, it runs like this:
as §1

The next assay has as its target T5, ELK3 (Homo sapiens, UniProt P41970 1-407).
T5 sequence: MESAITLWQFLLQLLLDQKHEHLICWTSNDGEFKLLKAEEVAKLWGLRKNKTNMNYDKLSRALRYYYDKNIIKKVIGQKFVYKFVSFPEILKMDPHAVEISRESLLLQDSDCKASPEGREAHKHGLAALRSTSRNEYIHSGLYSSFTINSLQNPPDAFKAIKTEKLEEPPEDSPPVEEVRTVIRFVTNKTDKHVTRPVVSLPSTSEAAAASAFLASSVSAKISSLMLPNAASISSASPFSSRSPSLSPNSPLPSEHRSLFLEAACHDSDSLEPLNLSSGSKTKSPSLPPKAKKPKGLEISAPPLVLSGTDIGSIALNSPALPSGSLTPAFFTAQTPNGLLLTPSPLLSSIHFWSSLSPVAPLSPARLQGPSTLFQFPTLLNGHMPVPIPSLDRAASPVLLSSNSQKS
In short, it runs like this:
as §1

A further assay addresses ETV5 (Homo sapiens, UniProt P41161 1-510). In short, it runs like this:
as §1

Another assay addresses T6, SPIC (Homo sapiens, UniProt Q8N5J4 1-248).
T6 sequence: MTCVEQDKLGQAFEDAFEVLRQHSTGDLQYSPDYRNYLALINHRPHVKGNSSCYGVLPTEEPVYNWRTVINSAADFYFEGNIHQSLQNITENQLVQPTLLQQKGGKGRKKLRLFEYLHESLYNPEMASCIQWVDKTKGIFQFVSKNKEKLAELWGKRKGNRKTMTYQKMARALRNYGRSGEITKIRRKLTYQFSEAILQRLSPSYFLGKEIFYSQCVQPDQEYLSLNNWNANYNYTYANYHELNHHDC
In short, it runs like this:
as §1

The next assay addresses ELF4 (Homo sapiens, UniProt Q99607 1-663). In short, it runs like this:
as §1

The next assay has as its target T7, ELF3 (Homo sapiens, UniProt P78545 1-371).
T7 sequence: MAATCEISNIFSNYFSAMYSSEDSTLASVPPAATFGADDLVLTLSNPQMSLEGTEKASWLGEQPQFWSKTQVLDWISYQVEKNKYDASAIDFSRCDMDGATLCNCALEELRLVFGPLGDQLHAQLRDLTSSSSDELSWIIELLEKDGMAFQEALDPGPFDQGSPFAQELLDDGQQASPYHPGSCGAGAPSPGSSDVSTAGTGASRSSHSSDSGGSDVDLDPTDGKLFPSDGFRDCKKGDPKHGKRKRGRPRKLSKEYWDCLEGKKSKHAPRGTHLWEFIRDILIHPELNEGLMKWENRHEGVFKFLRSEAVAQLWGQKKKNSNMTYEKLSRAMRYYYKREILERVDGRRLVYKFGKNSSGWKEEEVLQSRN
In short, it runs like this:
as §1

Another assay has as its target ETV1 (Homo sapiens, UniProt P50549 1-477). In short, it runs like this: as §1
In the next assay the target is T8, ERF (Homo sapiens, UniProt P50548 1-548).
T8 sequence: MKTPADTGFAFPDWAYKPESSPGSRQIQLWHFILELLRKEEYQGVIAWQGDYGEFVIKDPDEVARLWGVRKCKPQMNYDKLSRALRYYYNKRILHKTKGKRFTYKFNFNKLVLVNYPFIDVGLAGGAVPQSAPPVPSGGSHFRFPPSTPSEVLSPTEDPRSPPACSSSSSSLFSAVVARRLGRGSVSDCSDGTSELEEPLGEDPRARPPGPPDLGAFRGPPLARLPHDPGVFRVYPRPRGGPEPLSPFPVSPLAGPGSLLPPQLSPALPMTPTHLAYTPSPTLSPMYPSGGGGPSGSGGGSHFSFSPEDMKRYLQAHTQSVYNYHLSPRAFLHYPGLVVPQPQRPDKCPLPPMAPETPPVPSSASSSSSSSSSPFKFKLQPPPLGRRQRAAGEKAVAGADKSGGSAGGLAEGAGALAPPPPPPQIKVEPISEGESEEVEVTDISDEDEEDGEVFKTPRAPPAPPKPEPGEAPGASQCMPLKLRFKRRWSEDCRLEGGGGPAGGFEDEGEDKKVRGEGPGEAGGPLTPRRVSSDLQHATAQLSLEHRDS
In short, it runs like this:
as §1

Another assay addresses T9, ETV3L (Homo sapiens, UniProt Q6ZN32 1-361).
T9 sequence: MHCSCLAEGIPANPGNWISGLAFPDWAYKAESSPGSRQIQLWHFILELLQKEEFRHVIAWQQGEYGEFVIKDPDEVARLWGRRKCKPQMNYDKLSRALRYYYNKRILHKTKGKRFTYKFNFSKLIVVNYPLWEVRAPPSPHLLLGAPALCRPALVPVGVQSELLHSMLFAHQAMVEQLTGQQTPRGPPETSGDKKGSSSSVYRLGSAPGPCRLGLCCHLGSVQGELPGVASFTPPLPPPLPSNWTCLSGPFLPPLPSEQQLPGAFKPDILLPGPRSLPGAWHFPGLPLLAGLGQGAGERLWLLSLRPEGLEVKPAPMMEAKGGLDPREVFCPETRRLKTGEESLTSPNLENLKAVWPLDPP
In a few lines:
as §1

The target in a further assay is T10, SPDEF (Homo sapiens, UniProt O95238 1-335).
T10 sequence: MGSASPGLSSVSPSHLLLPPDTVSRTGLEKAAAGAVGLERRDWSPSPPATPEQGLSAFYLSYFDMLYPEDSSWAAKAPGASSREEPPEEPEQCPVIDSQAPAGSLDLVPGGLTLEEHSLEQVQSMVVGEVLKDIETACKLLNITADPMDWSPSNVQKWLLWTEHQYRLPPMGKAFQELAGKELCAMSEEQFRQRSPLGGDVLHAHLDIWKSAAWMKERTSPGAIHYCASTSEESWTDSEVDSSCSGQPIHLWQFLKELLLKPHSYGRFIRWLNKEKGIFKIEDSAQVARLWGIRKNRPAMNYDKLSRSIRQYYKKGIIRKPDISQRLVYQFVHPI
In a few lines: as §1

The target of the next assay is T11, ETV7 (Homo sapiens, UniProt Q9Y603 1-341).
T11 sequence: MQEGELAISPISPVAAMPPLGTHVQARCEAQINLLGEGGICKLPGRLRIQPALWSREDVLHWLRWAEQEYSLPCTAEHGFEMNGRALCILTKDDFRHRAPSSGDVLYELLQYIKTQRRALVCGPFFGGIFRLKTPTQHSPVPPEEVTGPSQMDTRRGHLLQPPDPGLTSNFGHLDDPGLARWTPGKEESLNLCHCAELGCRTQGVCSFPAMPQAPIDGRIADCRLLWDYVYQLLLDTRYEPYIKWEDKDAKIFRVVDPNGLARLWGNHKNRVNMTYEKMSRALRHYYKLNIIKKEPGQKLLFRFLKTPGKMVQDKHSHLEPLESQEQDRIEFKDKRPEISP
In short, it runs like this: as §1

A further assay addresses T12, ETV3 (Homo sapiens, UniProt P41162-2 1-143).
T12 sequence: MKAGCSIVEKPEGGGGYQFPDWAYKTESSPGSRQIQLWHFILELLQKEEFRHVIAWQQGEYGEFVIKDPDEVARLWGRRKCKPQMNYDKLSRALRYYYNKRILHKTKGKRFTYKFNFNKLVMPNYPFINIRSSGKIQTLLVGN
In a few lines:
as §1

Chain of SPIB (Q01892 whole entry): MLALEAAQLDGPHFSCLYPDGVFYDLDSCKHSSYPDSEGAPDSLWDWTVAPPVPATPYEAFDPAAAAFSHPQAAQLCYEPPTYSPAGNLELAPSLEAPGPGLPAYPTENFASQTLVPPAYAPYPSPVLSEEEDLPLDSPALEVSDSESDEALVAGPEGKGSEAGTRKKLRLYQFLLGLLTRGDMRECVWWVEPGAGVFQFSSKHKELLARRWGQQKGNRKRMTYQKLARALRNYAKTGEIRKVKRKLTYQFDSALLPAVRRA
Chain of ETV1 (P50549 whole entry): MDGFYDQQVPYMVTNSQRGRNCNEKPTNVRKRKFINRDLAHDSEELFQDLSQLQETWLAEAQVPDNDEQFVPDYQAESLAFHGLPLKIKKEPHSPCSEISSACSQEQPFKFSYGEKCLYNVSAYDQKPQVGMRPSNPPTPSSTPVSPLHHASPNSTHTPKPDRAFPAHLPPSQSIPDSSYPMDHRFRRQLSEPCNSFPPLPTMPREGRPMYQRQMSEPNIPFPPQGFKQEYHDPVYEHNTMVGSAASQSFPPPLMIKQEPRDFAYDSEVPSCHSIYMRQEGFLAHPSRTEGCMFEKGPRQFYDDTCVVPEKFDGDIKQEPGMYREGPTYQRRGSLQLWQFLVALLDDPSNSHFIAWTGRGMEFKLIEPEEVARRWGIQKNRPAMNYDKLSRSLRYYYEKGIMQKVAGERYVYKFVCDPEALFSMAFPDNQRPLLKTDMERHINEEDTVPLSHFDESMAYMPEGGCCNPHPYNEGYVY
Chain of ETV5 (P41161 whole entry): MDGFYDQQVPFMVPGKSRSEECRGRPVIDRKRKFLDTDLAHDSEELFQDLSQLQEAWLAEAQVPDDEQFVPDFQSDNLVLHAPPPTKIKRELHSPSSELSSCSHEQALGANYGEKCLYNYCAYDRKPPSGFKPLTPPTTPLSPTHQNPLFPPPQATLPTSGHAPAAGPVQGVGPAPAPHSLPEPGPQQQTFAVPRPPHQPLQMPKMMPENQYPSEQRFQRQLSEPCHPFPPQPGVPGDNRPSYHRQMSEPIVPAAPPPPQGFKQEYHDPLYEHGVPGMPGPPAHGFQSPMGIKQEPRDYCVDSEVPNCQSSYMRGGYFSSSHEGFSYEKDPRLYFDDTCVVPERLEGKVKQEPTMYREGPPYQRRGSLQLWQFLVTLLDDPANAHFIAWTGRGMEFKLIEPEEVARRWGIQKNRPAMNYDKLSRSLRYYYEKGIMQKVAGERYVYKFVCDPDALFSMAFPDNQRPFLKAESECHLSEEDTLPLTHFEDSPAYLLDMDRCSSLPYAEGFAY
Chain of ELF4 (Q99607 whole entry): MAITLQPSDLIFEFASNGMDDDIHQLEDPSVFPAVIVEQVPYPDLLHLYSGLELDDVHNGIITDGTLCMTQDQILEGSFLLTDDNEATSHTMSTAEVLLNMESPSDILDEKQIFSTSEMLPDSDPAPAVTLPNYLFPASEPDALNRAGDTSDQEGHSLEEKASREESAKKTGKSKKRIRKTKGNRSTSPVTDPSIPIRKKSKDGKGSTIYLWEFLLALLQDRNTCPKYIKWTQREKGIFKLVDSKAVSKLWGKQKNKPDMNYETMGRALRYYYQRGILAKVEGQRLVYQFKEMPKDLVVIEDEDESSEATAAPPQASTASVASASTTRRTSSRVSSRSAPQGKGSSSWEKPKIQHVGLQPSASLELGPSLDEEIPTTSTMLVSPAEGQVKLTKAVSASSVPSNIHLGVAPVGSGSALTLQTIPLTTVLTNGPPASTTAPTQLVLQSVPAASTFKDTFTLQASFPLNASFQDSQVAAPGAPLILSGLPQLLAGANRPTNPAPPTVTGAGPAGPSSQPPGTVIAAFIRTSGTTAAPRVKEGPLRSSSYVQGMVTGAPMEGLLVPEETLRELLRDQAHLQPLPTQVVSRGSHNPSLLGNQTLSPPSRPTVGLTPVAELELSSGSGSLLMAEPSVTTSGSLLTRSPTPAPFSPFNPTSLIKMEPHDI

Take AGTCCC: the binding signal was 1.06 fold enrichment (6-mer frequency, TF over GST control) with ELK1; 1.03 fold enrichment (6-mer frequency, TF over GST control) with GABPA; 1.07 fold enrichment (6-mer frequency, TF over GST control) with ERG; 1.08 fold enrichment (6-mer frequency, TF over GST control) with ELF1; 1.01 fold enrichment (6-mer frequency, TF over GST control) in the assay with EHF; 1.03 fold enrichment (6-mer frequency, TF over GST control) with SPIB. Besides, the binding signal in the assay with ELK3 was 1.01 fold enrichment (6-mer frequency, TF over GST control); with ETV5, 1.04 fold enrichment (6-mer frequency, TF over GST control); with SPIC it was 1.06 fold enrichment (6-mer frequency, TF over GST control); with ELF4, 1.06 fold enrichment (6-mer frequency, TF over GST control); in the assay with ELF3, 1.11 fold enrichment (6-mer frequency, TF over GST control); in the assay with ETV1, 1.11 fold enrichment (6-mer frequency, TF over GST control). Moreover, the binding signal with ERF is 1.17 fold enrichment (6-mer frequency, TF over GST control); in the assay with ETV3L, 1.04 fold enrichment (6-mer frequency, TF over GST control); with SPDEF, 1.03 fold enrichment (6-mer frequency, TF over GST control); with ETV7, 1.07 fold enrichment (6-mer frequency, TF over GST control); in the assay with ETV3, 1.06 fold enrichment (6-mer frequency, TF over GST control).
